The values that follow come from PubChem BioAssay (EPA / NIEHS).

The structures appear in SMILES notation. The source made the active and inactive calls. Rule for the calls: active = hit-call score of the fitted dose curve at least 0.9, where 1 is the maximum; inactive = score below 0.9.

Read-out in this assay: Cyclin Dependent Kinase Inhibitor 1A (CDKN1A), CDKN1A (gene 1026)
Nature of the assay: LTEA_HepaRG_CDKN1A: Life Technologies and Expression Analysis (LTEA) Assay for Cyclin Dependent Kinase Inhibitor 1A (CDKN1A) using HepaRG (AID 2283450). The following applies: mRNA level, 48 h; actives raise or lower the signal. On the procedure: LTEA_HepaRG is a cell based, multiplexed-readout assay that uses HepaRG, a human liver cell line, with measurements taken at 48 hours after chemical dosing on a 96-well plate.LTEA_HepaRG_CDKN1A is one of 102 assay component(s) measured in the LTEA HepaRG cell culture assay. It is a marker of Cell proliferation, survival, death.Data from the assay component LTEA_HepaRG_CDKN1A was analyzed into 1 endpoint. This assay endpoint, LTEA_HepaRG_CDKN1A, was analyzed with bidirectional fitting relative to DMSO as the negative control and baseline of activity. Using a type of inducible reporter, measures of mRNA induction for gain or loss-of-signal activity can be used to understand regulation of transcription factor activity. To generalize the intended target to other relatable targets, this assay endpoint is annotated to the cell cycle intended target family, where the subfamily is Cell proliferation, survival, death.
A total of 1060 chemcials from the ToxCast library were tested in eight-point concentration-response experiments. Cell culture and cytotoxicity assays were conducted at Thermo Fisher Scientific's Custom Services facility (Madison, WI). A single lot of human HepaRG cells (Thermo Fisher Scientific, Frederick, MD) was used for the cell culture experiments. 96-well format collagen type I coated plates of human HepaRG cells were prepared using established methods. Briefly, cryopreserved HepaRG cells were thawed, plated at a density of approximately 100,000 cells/well in HepaRG Thaw, Plate, and General Purpose media (HPRG770, Thermo Fisher Scientific), and incubated for 48 hours. 0.5% DMSO was selected as vehicle control to balance the requisite need of DMSO in HepaRG cultures to maintain differentiation (for example, baseline metabolism, proportions of hepatocytes vs. cholangiocytes), while enabling further hepatic receptor pathway activation (for example, PXR and CAR) in response to chemical exposure. 48 hours after plating, the culture medium was replaced with HepaRG Serum-Free Incudtion Media. Cells were exposed to each test chemical in duplicate and maintained in CO2 incubators for another 48 hours. Chemical plates were thawed to room temperature and 200x concentrations of treatment groups were prepared. 8-point conentration-reponse curves were made with the highest exposure at 100 uM, followed by half-log dilutions, all in 0.5% DMSO. Each test plate contained variouse controls, induction positive controls (1mM phenobarbital), cytotoxicity positive controls ([…] aflatoxin B1), vehicle controls (0.5% DMSO), and total lysis controls (0.5% DMSO). Cell morphology images were taken using an Essen IncuCyte FLR automated microscope, with six 96-well plates imaged in about 24 minutes. Images were captured and exported and JPEG files. Spent culture media was transfered to black-well plates for the LDH assay, and remaining media was sorted at -80 C for later use. Cells were treated with RLT buffer and frozen until shipped for gene expression analysis. Total RNA was isolated from the cell suspension in 75 uL of Buffer RLT (Qiagen, Germantown, MD 20874) by Quintiles/Expression Analysis (Durham, NC) using a custom isolation procedure. Total RNA from each plate well was transferred to a preamplification plate. Fluidigm's 96.96 Dynamic ArrayTM (Fluidigm, Amsterdam, the Netherlands) technology was used for gene expression analyses by quantitative reverse transcription polymerase chain reaction (qRT-PCR, performed by Quintiles/Expression Analysis, Durham, NC)89. Standard TaqManTM Assays (Applied Biosystems/ThermoFisher Scientific, Foster City, CA) were used to assess the expression of 93 genes selected based on their selectivity and sensitivity to important hepatic receptors known to be modulated by environmental chemicals; importance in human hepatocyte functionality; and hepatotoxicity. […]
On to `C=CC(=O)OCCCCCC(C)C`, for which the compound was classed as inactive. On the same count and under the same terms, next, `ClCC(Cl)CCl`: “inactive”; `O=C(O)C(Cl)(Cl)Cl`: “inactive”. With `CCN1CCC2(CC1)COc1cc3c(cc12)N(C(=O)c1ccc(-c2ccc(-c4nnc(C)o4)cc2C)cc1)CC3`, the AC50 was 84.6 µM (active). With `CC(C)(C)c1cc(O)ccc1O`, the call was inactive.

As to `O=c1[nH]c(=O)[nH]c(=O)[nH]1`, the result was inactive.

With `ClC1(Cl)C2(Cl)C3(Cl)C4(Cl)C(Cl)(Cl)C5(Cl)C3(Cl)C1(Cl)C5(Cl)C24Cl` (stereo unspecified), the compound was classed as inactive. The same measure, in the same setting: under `C[C@]12CCC(=O)C[C@@H]1CC[C@@H]1[C@@H]2CC[C@]2(C)[C@@H](O)CC[C@@H]12` stands “inactive”; under `CCC(=O)C(CC(C)N(C)C)(c1ccccc1)c1ccccc1` (stereo unspecified), “inactive”; under `NC(=O)O`, “inactive”. Same read-out and setting: under `COc1cc(-c2ccc(N)c(OC)c2)ccc1N` stands “inactive”.

Consider `CCCCCCCCc1ccc(O)cc1`, for which the outcome was inactive. As to `C[C@@H]1C[C@@H]([C@H](O)CC2CC(=O)NC(=O)C2)C(=O)[C@@H](C)C1`, the AC50 is 13.2 µM (active). Same read-out and setting: under `CC(=O)[O][Hg][c]1ccccc1` stands 0.174 µM (active).

Consider `CC12CC1(C)C(=O)N(c1cc(Cl)cc(Cl)c1)C2=O` (stereo unspecified), for which the compound was classed as inactive. On the same count and under the same terms, next, `Cc1ccccc1N`: “inactive”. Same read-out and setting: next, `CCOP(=S)(OCC)SCSP(=S)(OCC)OCC`: “inactive”; `CN(C)N=O`: “inactive”.

Turning to `O=C(O)C(F)(F)C(F)(F)C(F)(F)C(F)(F)C(F)(F)C(F)(F)C(F)(F)C(F)(F)C(F)(F)C(F)(F)F`, the call was inactive.

With `Oc1cccc2cccnc12`, the compound was classed as inactive. The same measure, in the same setting: next, `CCOP(=S)(OCC)Oc1nc(Cl)c(Cl)cc1Cl`: “inactive”. `O=[N+]([O-])c1ccc(O)c([N+](=O)[O-])c1`: the AC50 is 12.4 µM (active). For the compound `CC(C)(c1ccccc1)c1ccc(O)c(C(C)(C)c2ccccc2)c1`, the compound was called inactive.

Regarding `CC(C)(OO)c1ccccc1`, the outcome was inactive. For `O=C1C2(Cl)C3(Cl)C4(Cl)C(Cl)(Cl)C5(Cl)C3(Cl)C1(Cl)C5(Cl)C24Cl` (stereo unspecified), the AC50 was 93 µM (active).

In the case of `CC(C)(C)CC(C)(C)c1ccc(O)cc1`, the call was inactive. Turning to `O=C(O)C(F)(F)C(F)(F)C(F)(F)C(F)(F)C(F)(F)C(F)(F)F`, the outcome was inactive. Still for that read-out and setting: next, `C=C(C)C(=O)[O][Sn]([CH2]CCC)([CH2]CCC)[CH2]CCC`: “inactive”.

Turning to `Cn1sc(Cl)cc1=O`, the compound was called inactive. Still for that read-out and setting: next, `CCC(C)(C)c1ccc(O)c(C(C)(C)CC)c1`: “inactive”; `O=C(Nc1ccc2[nH]ccc2c1)c1cc2cc(F)ccc2n1Cc1cccc(F)c1`: “inactive”.
